# Laboratory results reported in the supplement of paper PMC10105736.
# Values without a mark were called inactive.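 The calls were made as follows: active = MAPPIT score above the 99th percentile of random reference set scores in the same batch; inactive = at or below it.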
# B1: Mlp60A (protein)
# chain: MPFVPVETPKCPACGKSVYAAEERVAGGYKFHKTCFKCSMCNKALDSTNCTEHEKELFCKNCHGRKYGPKGYGFGGGAGCLSTDTGAHLNRE
# B2: TER94 (protein)
# chain: MADSKGEDLATAILKRKDRPNRLIVEEAQNDDNSVVSLSQAKMDELQLFRGDTVILKGKRRKETVCIVLSDDTCPDEKIRMNRVVRNNLCVHLSDVVSVQSCPDVKYGKRVRILPIDESTEGVTGNLFEIYLKPYFLEAYRPIHMGDNFIVRAAMRPIEFKVVLTDPEPYCIVAPETVIFCDGDPIKREEEEESLNAVGYDDIGGCRKQLAQIKEMVELPLRHPSLFKAIGVKPPRGILMYGPPGTGKTLIARAVANETGAFFFLINGPEIMSKLAGESESNLRKAFEEAEKNSPAIIFIDEIDAIAPKRDKTHGEVERRIVSQLLTLMDGMKKSSHLIVMAATNRPNSIDPALRRFGRFDREIDIGIPDATGRLEVLRIHTKNMKLHDDVDLEQIAAESHGHVGADLASLCSEAALQQIREKMDLIDLEDDKIDAEVLASLAVTMENFRYAMTKSSPSALRETVVEVPNTTWTDIGGLESVKKELQELVQYPVEHPDKFLKFGMQPSRGVLFYGPPGCGKTLLAKAIANECQANFISVKGPELLTMWFGESEANVRDIFDKARSAAPCVLFFDELDSIAKARGGNVGDAGGAADRVINQILTEMDGMGAKKNVFIIGATNRPDIIDPAILRPGRLDQLIYIPLPDDKSREAILKANLRKSPLAKEVDLTYIAKVTQGFSGADLTEICQRACKLAIRQAIEAEIRREKERAENQNSAMDMDEDDPVPEITSAHFEEAMKFARRSVSDNDIRKYEMFAQTLQQSRGFGQNFRFPGQTGNTSGSGNNLPVNSPGDNGDDDLYS
# B3: Ns1 (protein)
# chain: MALKRLKTKKSKRLTGRLKHKIEKKVRDHNKKERRAAKKNPKKGSKKQKLIQIPNICPFKDDILKEVEEAKQRQEAERLARREAFKAEREQNKFKTLESMVEDADMRSTVHGIMHENDAQDQDEKKYKNAVTKEQSLKQYFKEFRKVIENADVVLEVVDARDPLGTRCNEVERAVRGAPGNKRLVLVLNKADLVPRENLNNWIKYFRRSGPVTAFKASTQDQANRLGRRKLREMKTEKAMQGSVCIGAELLMSMLGNYCRNKGIKTSIRVGVVGIPNVGKSSIINSLTRGRSCMVGSTPGVTKSMQEVELDSKIKLIDCPGIVFTSGGENSHAVLKNAQRVGDVKDPFTIAESVLKRASKEYFCTMYDITNYDTFEEFFAKKAARMGKFLKKGVPDVVAAARSVLNDWNTGKIKYCTQPPEVQEGQSVHISASIVHSEAREFDVENFESMETEILEHCAVKTDDIMEITSTGPLEIRQPREEAEPADKITASLVIDEKEKPAKGRKRKLDEEKEKVDPSLLLEENQSLNKGIKQMQKLKKKQNVRNEKKISKITDVLDSFSLGPSSSKAEKYDFDEDYVIE
# B4: Vinc (protein)
# chain: MPVFHTKTIESILDPVAQQVSRLVILHEEAEDGNAMPDLSRPVQVVSAAVANLVKVGRDTINSSDDKILRQDMPSALHRVEGASQLLEEASDMLRSDPYSGPARKKLIEGSRGILQGTSSLLLCFDESEVRKIIQECKRVLDYLAVAEVINTMEQLVQFLKDLSPCLSKVHREVGAREKELTHQVHSEILVRCLEQVKTLAPILICSMKVYIHIVEQQGRGAEEAAENRNYLAARMSDELQEIIRVLQLTTYDEDTSELDNLTVLKKLSNAISNKMEQANEWLSNPYALRGGVGEKALRQVIDNATEISERCLPQDSYPIRKLADEVTAMANTLCELRQEGKGQSPQAESLVRGIRDRMGELKSLVHQAVLGVDKAGVQQTAHTIQGRLEQAVKWLQHPEINDGGLGERAINLIVEEGRKVAEGCPGHQKAEIQQLCDEVERLKRQAAGSGPAAKQAAKQLTQKLYELKAAIQNALVNRIVQDFMDVSTPLKQFTEAVLQPEGTPGREQNFNQKSNNLQAFSDRASKTSRMVAAGGACGNKKIAEILLSSAAQVDSLTPQLISAGRIRMNYPGSKAADEHLQNLKQQYADTVLRMRTLCDQATDPADFIKTSEEHMQVYAKLCEDAIHARQPQKMVDNTSNIARLINRVLLVAKQEADNSEDPVFTERLNAAANRLERSLPAMVGDAKLVATNIADPAAAAAWKNSFQRLLGDVREVRDAIAPPQPPPLPTSLPPPIPELSALHLSNQNAERAPPRPPLPREGLAPVRPPPPETDDEDEGVFRTMPHANQPILIAARGLHQEVRQWSSKDNEIIAAAKRMAILMARLSELVLSDSRGSKRELIATAKKIAEASEDVTRLAKELARQCTDRRIRTNLLQVCERIPTIGTQLKILSTVKATMLGAQGSDEDREATEMLVGNAQNLMQSVKETVRAAEGASIKIRSDQTSNRLQWVRRQPWYQY
# B5: AnxB11 (protein)
# chain: MYPFGSGMPSHPPTSTNHHEPPRAPFGAGWVPPMQQNSPYPPPSQPHPHSQPSSQMHPQQHQQYPGGAPAPYPPMSAPYPSAAPSYPPYPTSNPYPAQYAPPAHNHYQQPSVSNSPYPADRGYTPAMTAGYDAGYGYGNGQGHGQGHGHGQGHGHGHGQGHEYGHGYGQGYGHGQGHGNGQGHAHRSLPAHREGTPTVVPAANFDAVKDAHDLRKAMKGFGTDEDALINIICRRSNEQRQEIQRQFKTHFGKDLIEDIKSETSGNFEKLLVGLLRPIVDYYCAELNDAMAGLGTDEEVLIEILCTLSNMEINTIKNQYLRLYGAHLESELKSETSGNFKRLLTSLCTAARDESGRVDPVAAKNDARELLKAGELRVGTDESMFNMILCQRNYQQLKLIFQEYEGMTGHSLEKAIKKEFSGDVMEGLIAIYRCVTNKAEYFASRLHKAMAGIGTNDTQLIRVIITRSEIDMTDIKVAFERLYGKSLKSWIKGDTSGHYKHALYALVGEQRSS
# B6: Lst8 (protein)
# chain: MGDQQQLILATGGYDHTIKVWQAHTGNCIKTMRFVETSQVNALDRTPDKTRLAACGYQCIRLYDLESNCTAPVINFDGVQKNVTRLGFQEDGNWMFTAGEDHHVRIWDMIAAPPHCSRIFDCEAPVNAACLHPNQVEIAMGSQNGSVFLWDVKSERHERIVPEVDASIQDVAISPDGRYLAAANNKGNCYIWSLTSQDQKMSTLRPNRKIPAHSRYILRCKFSPDSRLLLTTSGDGTVCIWKTDDFSKWRELCIENYWVWDAAFSADSKWLFTASSDGIARLWKLQTKSSIRDYTGHTKAITALSFKDEIVGK
# B7: CG4511 (protein)
# chain: MANILENQLFTAAKTIEQQLDQQLDRLDNLDSDDLKVLREQRLREMKDLNNKKQEWLRNGHGTYTELADEKEFFEMSKKSPNIVCHFYRDSTERCKIVDMHLKILAAKHVEAKFCKVNAEKTPFLTQRLRIKVIPTIALVKDSKTKDFIVGFTDLGNCDDFATEMLEWRIAHSGAIDYKGDLMQPPDVKRKPFINRPQKTIRGGYDSDDSDIDLDD
# B8: Vps28 (protein)
# chain: MQEQSPELYEEVKLFRNAREREKYDNMADLYAIINTIQQLEKAYIRDCITPQEYTAACSKYLVQYKVAFKQVQCDEFPSVETFVKKFRLDCPAALERIREDRPITIRDDKGNTSKCIAEIVSLFITIMDKLRLQINTMDALQPDVKDLADNMNRLSLIPEDFDAKLKVEKWLGSLNEMQASDELSEGQVRQFLFDLESAYADFNKLLHSQ
# B9: IM18 (protein)
# chain: MKLIALCCLLLLGLLGFLAAPGVASPSRHTGPGNGSGSGAGSGNPFRSPSSQQRPLYYDAPIGKPSKTMYA
# B10: CG7218 (protein)
# chain: MNATLNSAGGKRQLRFRGDVTGSRVEELHHQQQEEQKQKAPLAQDDVAATPTATPAAGSAQQRLQSGTAETCTNTFYDFFKVEMTRGYMLEHDEERYSARRQKIYSFMRIPRDLERFMVYGIMQCADSFLYIHTFLPVRFVMAVWALVSRTVARIFRLRSSGQRLLSPAEICDLLKGVIWMTVTLIMLLVDTNRVYHIIKSQSIIKLYIFYNMLEVGDRLLSAFGQDTIDALFWTATEPKNSKREHFGVLTHVLFTLIYVFLHSGLIMFQATCLNVAVNSNNKGLLTIMISNNFVELKGSVFKKFDKNNLFQLTCSDVRERFHLSVLLFIVVIQTMKEFDWSITQFCVMLPDCFAVLFTEILIDWVKHAFITRFNELPESIYREYTTSLAYDMTQTRQKHAFSDHSDLVARRMGFIPFPLAVVLIKAIYTAVSFENLAAWLLFLLAYLFAMGLRICLTICALGKACKLMKEHQTERNSSTPSSMTNVPVIGAAAPVSAAATGGQNHNNNNNNNNNSISIGSKPAQVTTLLTPPSAGHLDVSKNFSRTSIASTSTPKKAVSEQELDVTNSLELGATALFSNSDVDLDDVCLNEQVTNTNTSSAVQEVYQEQDLVRSQPDLMLLNNSGDGVTSAKAKKATQRLPKRTHKRSESEPGMPSMVEKGGAAGIAGGNQTTQL
# B11: CG8230 (protein)
# chain: MGINVSRTADLGSNQWLQRFVGRQHIAHDDEAFWNGLLNYNIVLPENSQDQLNLDSRLEALCQSFIGNNLKTGNFGSLVTVFLEKTSELLSLSDQESNMHVWQTFNALFIIRSLVKYINETGSEFQLLQHFEAMPNAELLQAALEQQQQTPAESATIAMEATEQSAAAAVPVIVDGSKFETFIDALVNLIVVIPVKEFTYHLHLEAVNMLITLLSVHLFAQQPTDKSIVFRTVFKCQHANVLMSALLHFVARIVEVPHTMFGSSSAGSFVFGIAESLLSIFTFRKQPDILKAGQAAGGGELSQRFRTHYPLANQSLLLILILTNHCTAQDNAYRTSLFSCADSKDSPKQGAVSFQIDFSAVYETLCTIVTIDQATLLLYLLLHRNERFYRFVMQQQDLEQLVIPILQTLYNAPDSNSHHIYMSLIVLLILSEDEGFNKNVHTIMLKNITWYTERTISEISLGGILILIVIRTIQYNMLKMRDKYLHTNCLAALANMSGHFRALHPYVAQRLVSLFETLARKHTRLDAQLKEPADSAVFVNVSTTPEDMLQDLSVLEEVLRMVLEILNSCLTNQLVYCPNLVYTLLYKRSVFEGFRSHHAFQDVIQNIDMVVGFFSSRLQRVQEQRGELGVNEVLEVISKGASQWSSDRLRKFPDLKFKYVEEDAPEEFFIPYVWTLVCKYGCVHFSSESIKSVTTDIAC
# Columns and labels:
# Test in all cases: MAPPIT interaction score (arbitrary units); higher = stronger binary interaction signal, active = hit call of the paper
# CASK = settings: MAPPIT configuration: N-C; pair source set: screen_4
# CG30324 = settings: MAPPIT configuration: N-C; pair source set: screen_4
# stck = settings: MAPPIT configuration: N-C; pair source set: screen_3
# CG10336 = settings: MAPPIT configuration: N-C; pair source set: screen_3
# Gint3 = settings: MAPPIT configuration: N-N; pair source set: Lit-BM-16
# ZnT63C = settings: MAPPIT configuration: N-N; pair source set: DPIM
# CG10013 = settings: MAPPIT configuration: N-N; pair source set: DPIM
# CAP = settings: MAPPIT configuration: N-N
# Fkbp12 = settings: MAPPIT configuration: N-N; pair source set: Curagen_low_conf
# ND-75 = settings: MAPPIT configuration: N-N; pair source set: Curagen_low_conf
# Pax = settings: MAPPIT configuration: N-N; pair source set: screen_2
# CG10465 = settings: MAPPIT configuration: N-N; pair source set: Curagen_high_conf
# CCT3 = settings: MAPPIT configuration: N-N; pair source set: DPIM
# CCT7 = settings: MAPPIT configuration: N-N; pair source set: DPIM
# vlc = settings: MAPPIT configuration: N-C; pair source set: screen_3
# CG10444 = settings: MAPPIT configuration: N-C; pair source set: screen_3
# CG10026 = settings: MAPPIT configuration: N-N; pair source set: Finley_Y2H
# CCT6 = settings: MAPPIT configuration: N-N; pair source set: DPIM
# Spt7 = settings: MAPPIT configuration: N-N; pair source set: Curagen_high_conf
# 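Also: HEK293T cells with Epo stimulation, STAT-responsive firefly luciferase reporter, fold induction versus unstimulated cells divided by the larger fold induction of two negative controls lacking either bait or prey.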
binder,measurement,setting,value
B1,MAPPIT interaction score,CASK,1.2
same,MAPPIT interaction score,CG30324,3.25
same,MAPPIT interaction score,stck,4.22 (active)
B2,MAPPIT interaction score,CG10336,2.12
same,MAPPIT interaction score,Gint3,1.48
same,MAPPIT interaction score,ZnT63C,-0.374
B3,MAPPIT interaction score,CG10013,-0.155
B4,MAPPIT interaction score,CAP; pair source set: Lit-BM-16,2.34
same,MAPPIT interaction score,Fkbp12,0.498
same,MAPPIT interaction score,ND-75,-0.456
same,MAPPIT interaction score,Pax,5.44 (active)
B5,MAPPIT interaction score,CG10465,0.12
B6,MAPPIT interaction score,CCT3,0.335
B7,MAPPIT interaction score,CCT7,0.524
B8,MAPPIT interaction score,CAP; pair source set: screen_1,1.33
same,MAPPIT interaction score,vlc,1.09
B9,MAPPIT interaction score,CG10444,0.79
B10,MAPPIT interaction score,CG10026,1.47
B11,MAPPIT interaction score,CCT6,3.15 (active)
same,MAPPIT interaction score,Spt7,-0.0669
